According to PubChem BioAssay (Tox21):
Values joined by “and” are separate entries in the source; they are usually repeats but may differ in a detail not shown here. Equal entries are not always repeated. Records with an inconclusive call do not appear. Active and inactive are the calls of the source. Unless noted, calls follow the shape of the dose curve; as a rule, active = well fitted curve in the direction sought with a large enough effect in the repeat runs; inconclusive = weak or mixed curves; inactive = no such curve, though single readings can be large; an effect the other way counts as inactive or inconclusive.

How the values were obtained:
[1] = qHTS assay to identify small molecule antagonists of the constitutive androstane receptor (CAR) signaling pathway - cell viability counter screen (AID 1224837); also: nearly all actives have a fitted effect of over 45% in size
Method in brief: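 HepG2-CYP2B6-hCAR cells, 2500/well, 4 hr pre-incubation; compound titration, 15 conc.; CITCO 50 nM final; 23 hr, 37 C/5% CO2; CellTiter-Fluor, fluorescence intensity.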

[2] = biological target: Nuclear receptor subfamily 1 group I member 3 (Homo sapiens) (UniProt Q14994); assay: qHTS assay to identify small molecule antagonists of the constitutive androstane receptor (CAR) signaling pathway (AID 1224838);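 also: HepG2 cells stably expressing hCAR with CYP2B6 luciferase reporter stimulated by CITCO; nearly all actives have a fitted effect of over 40% in size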
Sequence of Nuclear receptor subfamily 1 group I member 3 (Homo sapiens) (Q14994 whole entry, looked up): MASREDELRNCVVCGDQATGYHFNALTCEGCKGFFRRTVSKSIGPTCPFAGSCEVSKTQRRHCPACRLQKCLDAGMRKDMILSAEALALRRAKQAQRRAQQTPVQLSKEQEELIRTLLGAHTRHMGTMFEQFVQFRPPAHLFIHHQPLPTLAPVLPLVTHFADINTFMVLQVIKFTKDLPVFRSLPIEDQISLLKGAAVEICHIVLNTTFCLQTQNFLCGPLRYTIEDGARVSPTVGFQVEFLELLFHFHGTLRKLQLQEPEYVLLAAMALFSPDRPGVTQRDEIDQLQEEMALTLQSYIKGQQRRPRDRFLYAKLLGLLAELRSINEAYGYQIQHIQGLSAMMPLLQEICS
Method in brief: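 HepG2-CYP2B6-hCAR cells; 4 h pre-incubation; cpd (15 conc) + CITCO 50 nM final; 24 h, 37 C/5% CO2; ONE-Glo, luminescence.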

[3] = biological target: Nuclear receptor subfamily 1 group I member 3 (Homo sapiens) (UniProt Q14994); assay: qHTS assay to identify small molecule agonists of the constitutive androstane receptor (CAR) signaling pathway (AID 1224839); also: nearly all actives have a fitted effect of over 15% in size; also: potency is read from the fitted curve at half-maximal effect;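 as to activation: HepG2 cells stably carrying human CAR and a CYP2B6 luciferase reporter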
Method in brief: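 HepG2 cells stably co-transfected with hCAR and a CYP2B6-2.2kb luciferase reporter; compounds at 15 concentrations with 0.75 uM PK11195 present. After 24 hr at 37 C, luciferase read by ONE-Glo luminescence.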

[4] = biological target: Thyrotropin receptor (Homo sapiens) (UniProt P16473); assay: qHTS assay to identify small molecule agonists of the thyroid stimulating hormone receptor (TSHR) signaling pathway (AID 1224843; calls by dose curve; also: nearly all actives have a fitted effect of over 45% in size; also: potency is read from the fitted curve at half-maximal effect)
Sequence of Thyrotropin receptor (Homo sapiens) (P16473 whole entry, looked up): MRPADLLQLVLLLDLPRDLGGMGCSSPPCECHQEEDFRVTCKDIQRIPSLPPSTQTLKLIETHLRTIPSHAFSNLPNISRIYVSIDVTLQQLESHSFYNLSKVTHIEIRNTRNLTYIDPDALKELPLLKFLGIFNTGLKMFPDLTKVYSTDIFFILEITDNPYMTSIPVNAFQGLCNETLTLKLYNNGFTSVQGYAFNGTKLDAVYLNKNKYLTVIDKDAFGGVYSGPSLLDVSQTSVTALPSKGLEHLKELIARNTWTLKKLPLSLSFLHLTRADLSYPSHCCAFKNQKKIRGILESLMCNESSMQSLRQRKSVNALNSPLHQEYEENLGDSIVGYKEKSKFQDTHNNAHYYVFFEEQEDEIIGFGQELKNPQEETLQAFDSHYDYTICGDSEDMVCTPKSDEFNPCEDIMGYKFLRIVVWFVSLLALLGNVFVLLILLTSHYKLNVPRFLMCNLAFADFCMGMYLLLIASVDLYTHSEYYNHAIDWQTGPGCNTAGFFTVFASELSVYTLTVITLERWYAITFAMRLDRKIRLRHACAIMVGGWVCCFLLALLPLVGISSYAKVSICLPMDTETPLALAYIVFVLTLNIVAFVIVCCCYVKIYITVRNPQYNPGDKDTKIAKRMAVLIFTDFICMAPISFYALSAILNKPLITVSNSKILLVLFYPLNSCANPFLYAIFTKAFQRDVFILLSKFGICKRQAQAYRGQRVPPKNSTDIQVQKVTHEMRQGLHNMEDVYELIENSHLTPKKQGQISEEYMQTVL
Method in brief: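 TSHR-expressing HEK293 cells (800 per well) were exposed to compounds for 30 min at room temperature. cAMP was then detected by HTRF competition with cAMP-d2 and anti-cAMP cryptate, read after 1 h at room temperature. Fifteen concentrations, triplicate.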

[5] = qHTS assay to identify small molecule agonists of the hypoxia (HIF-1) signaling pathway - cell viability counter screen (AID 1224844; calls by dose curve; also: nearly all actives have a fitted effect of over 50% in size; also: potency is read from the fitted curve at half-maximal effect)
Method in brief: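 ME-180 HRE-bla cells, 2,000/well, 0.5% dialyzed FBS; 5 hr settle, 17 hr compound at 37C/5% CO2; CCF4-AM reporter read first, then CellTiter-Glo luminescence after 30 min RT.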

[6] = qHTS RealTime-Glo MT Cell Viability Assay in HEK293 cells - 32 hour (AID 1224868); also: nearly all actives have a fitted effect of over 50% in size; also: potency is read from the fitted curve at half-maximal effect; as to activity change, negative = cytotoxic: top concentration of the series differs between compounds
Method in brief: (§1)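 HEK293 cells seeded with NanoLuc/prosubstrate reagent, rested 5 h at 37 C, then dosed and kept at 37 C up to 40 h. Nonlytic real-time luminescence from viable cells read at 0, 8, 16, 24, 32 and 40 h.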

[7] = A CellTox Green Cytotoxicity Assay to monitor cytotoxicity in HEK293 cells - 0 hour (AID 1224869); also: nearly all actives have a fitted effect of over 50% in size
Method in brief: (§2)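 Nonlytic real-time cytotoxicity: HEK293 + CellTox Green reagent plated, 5 h preincubation, pintool compound addition (23 nL in DMSO), 37 C for 40 h, fluorescence measured at successive time points.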

[8] = A CellTox Green Cytotoxicity Assay to monitor cytotoxicity in HEK293 cells - 40 hour (AID 1224871); also: nearly all actives have a fitted effect of over 45% in size; also: potency is read from the fitted curve at half-maximal effect
Method in brief: as §2

[9] = qHTS RealTime-Glo MT Cell Viability Assay in HepG2 cells - 8 hour (AID 1224873); also: nearly all actives have a fitted effect of over 55% in size
Method in brief: (§3)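 HepG2 cells mixed with RealTime-Glo MT reagents (NanoLuc plus cell-permeant prosubstrate) were seeded at 600 cells/well, incubated 5 h at 37 C/5% CO2, then pinned with compounds in DMSO; nonlytic luminescence tracked viability during 40 h treatment.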

[10] = qHTS assay to identify small molecule agonists of H2AX (AID 1224845; active = well fitted activation curve with a large enough effect in the signal ratio in the repeat runs, not every such curve was filed as active; the % refers to the signal ratio; also: potency is read from the fitted curve at half-maximal effect)
Method in brief: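 Wild-type CHO-K1 cells plated overnight, then exposed 3 hr at 37C to compounds at 15 concentrations (0.76% DMSO). Lysed, then HTRF anti-pH2AX(S139)-cryptate/anti-H2AX-d2 detection after 24 hr at room temperature; emissions 665 and 620 nm.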

[11] = qHTS assay to identify small molecule agonists of H2AX - cell viability counter screen (AID 1224847; calls by dose curve; also: nearly all actives have a fitted effect of over 30% in size; also: potency is read from the fitted curve at half-maximal effect; as to activity change, negative = cytotoxicity: top concentration of the series differs between compounds)
Method in brief: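 CHO-K1 cells plated overnight at 37C, then exposed 3 h at 37C to compounds at 15 concentrations (0.76% DMSO final). Viability by CellTiter-Glo luminescence after 30 min at room temperature.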

[12] = qHTS RealTime-Glo MT Cell Viability Assay in HepG2 cells - 24 hour (AID 1224867); also: nearly all actives have a fitted effect of over 50% in size
Method in brief: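 HepG2 cells (600/well) were dispensed with RealTime-Glo reagents, incubated 5 h at 37 °C, then treated with compounds in DMSO for up to 40 h. Nonlytic NanoLuc luminescence reflecting viable cells was read at each stated time point.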

[13] = qHTS RealTime-Glo MT Cell Viability Assay in HepG2 cells - 40 hour (AID 1224870); also: nearly all actives have a fitted effect of over 50% in size
Method in brief: as §3

[14] = qHTS assay to identify small molecule antagonists of the estrogen related receptor signaling pathway with the pleiotropic PPARgamma coactivator (PGC) from Tox21 10K library - cell viability counter screen (AID 1224840; active = well fitted cell-killing curve with a large enough effect in the repeat runs, not every such curve was filed as active; also: nearly all actives have a fitted effect of over 40% in size; also: potency is read from the fitted curve at half-maximal effect)
Method in brief: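 PGC/ERR cells, 2,000/well; 6 h pre-incubation 37 C/5% CO2; cpd in DMSO via pin tool; 17.5 h 37 C; CellTiter-Fluor, 30 min; fluorescence.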

[15] = qHTS assay to identify small molecule agonists of the estrogen related receptor signaling pathway with the pleiotropic PPARgamma coactivator (PGC) from Tox21 10K library (AID 1224842); also: nearly all actives have a fitted effect of over 15% in size
Method in brief: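 PGC/ERR reporter cells (NTP line) were seeded 2,000 per well, rested 6 h at 37 C/5% CO2, then pin-dosed with compounds in DMSO for 18 h at 37 C; luciferase read by One-Glo luminescence after 30 min at room temperature.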

[16] = qHTS assay to identify small molecule agonists of the hypoxia (HIF-1) signaling pathway (AID 1224846; active = well fitted activation curve with a large enough effect in the signal ratio in the repeat runs, not every such curve was filed as active; the % refers to the signal ratio)
Method in brief: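 Cell line: CellSensor HRE-bla ME-180; 2,000 cells/well; 0.5% dialyzed FBS; 5 h preincubation; DMSO compound pin transfer; 17 h, 37C, 5% CO2; CCF4-AM added; bla FRET signal scored for activation.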

[17] = qHTS assay to identify small molecule antagonists of the estrogen related receptor (ERR) signaling pathway from Tox21 library (AID 1224848); also: nearly all actives have a fitted effect of over 50% in size; also: potency is read from the fitted curve at half-maximal effect
Method in brief: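 Cells: ERR line, 2,000/well; 6 h preincubation 37 C/5% CO2. Cpd in DMSO via pin tool; 18 h, 37 C. ONE-Glo, 30 min RT, luminescence.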

[18] = qHTS RealTime-Glo MT Cell Viability Assay in HEK293 cells - 16 hour (AID 1224872); also: nearly all actives have a fitted effect of over 50% in size; also: potency is read from the fitted curve at half-maximal effect; as to activity change, negative = cytotoxicity: top concentration of the series differs between compounds
Method in brief: as §1

[19] = qHTS assay to identify small molecule antagonists of the estrogen related receptor signaling pathway with the pleiotropic PPARgamma coactivator (PGC) from Tox21 10K library (AID 1224841; call rule not given here)
Method in brief: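 PGC/ERR cell line, 2,000 cells/well; 6 h pre-incubation 37 C/5% CO2; compounds (DMSO) pinned in; 18 h, 37 C; One-Glo, 30 min RT; luminescence.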

[20] = qHTS assay to identify small molecule agonists of the estrogen related receptor (ERR) signaling pathway from Tox21 library (AID 1224849; calls by dose curve; also: nearly all actives have a fitted effect of over 15% in size); settings: ERR reporter cell line, ONE-Glo luciferase, 18 h; at 92.4 µM (top of the series) unless noted
Method in brief: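 ERR cells, 6 h pre-incubation 37 C/5% CO2; cpd in DMSO pinned; 18 h 37 C; ONE-Glo added, 30 min RT; luminescence read. Agonist mode, qHTS.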
% is scaled to controls: 0 for no effect and ±100 for the full control effect.

Cc1ccc(-n2[nH]c(C)c(N=Nc3cccc(-c4cccc(C(=O)O)c4)c3O)c2=O)cc1C
inactive: Potency [1] | Potency [2] | Potency [3] | Potency [4] | Potency [7] | Potency [8] | Potency [9]
active: Potency [5] 6.74 µM | Potency [6] 23.9 µM

Clc1ccc(C(c2ccccc2Cl)C(Cl)Cl)cc1 (stereo unspecified)
active: Potency [3] 13.7 µM and 11.9 µM | Potency [4] 12.2 µM and 5.31 µM | Potency [5] 54.9 µM | Potency [10] 113 µM | Potency [11] 101 µM
inactive: Potency [1] | Potency [2] | Potency [12] | Potency [7] | Potency [13] | Potency [8] | Potency [9]

Cc1cncc(C)c1
inactive: Potency [1] | Potency [3] | Potency [14] | Potency [15] | Potency [4] | Potency [5] | Potency [10] | outcome [16] | Potency [11] | Potency [17] | Potency [12] | Potency [6] | Potency [13] | Potency [18] | Potency [9]

Oc1ccc(-c2ccccc2)c(Cl)c1
inactive: Potency [1] | Potency [2] | Potency [14] | Potency [4] | Potency [10] | Potency [12] | Potency [7] | Potency [13] | Potency [9]
active: Potency [11] 89.8 µM | Potency [6] 24.5 µM | Potency [18] 24.5 µM

CCCCCCOc1cc(C)c(O)c(C)c1C
active: Potency [3] 49.2 µM | Potency [14] 55.1 µM | Potency [17] 61.9 µM | Potency [6] 15.7 µM | Potency [8] 44.2 µM | Potency [18] 14 µM
inactive: Potency [1] | Potency [19] | Potency [15] | Potency [7]

CC(C)c1ccccc1N
inactive: Potency [1] | Potency [3] | Potency [14] | Potency [19] | Potency [15] | Potency [4] | Potency [5] | Potency [10] | outcome [16] | Potency [11] | Potency [17] | activity change, positive = activation [20] 3.39% | Potency [12] | Potency [6] | Potency [7] | Potency [13] | Potency [9]

O=C=NCc1cccc(CN=C=O)c1
inactive: activity change, negative = cytotoxicity [1] -0.191% [at 19 µM] | activation [3] -1.77% [at 19 µM] | viability change, negative = cytotoxic [14] -5.21% [at 19 µM] | activation [4] 1.05% [at 19 µM] | activity change, negative = cytotoxicity [5] 6.46% [at 15.8 µM] | activation (H2AX phosphorylation) [10] -2.62% [at 31.6 µM] | activation [16] -0.762% [at 15.8 µM] | activity change, negative = cytotoxicity [11] 1.36% [at 31.6 µM] | activity change, negative = cytotoxicity [12] 1.03% [at 15.8 µM] | activity change, negative = cytotoxic [6] 6.09% [at 15.8 µM] | cytotoxicity [7] -8.38% [at 15.8 µM] | activity change, negative = cytotoxic [13] 0.58% [at 15.8 µM] | cytotoxicity increase [8] -14.1% [at 15.8 µM] | activity change, negative = cytotoxicity [18] 2.12% [at 15.8 µM] | viability change, negative = cytotoxic [9] 3.05% [at 15.8 µM]

COc1ccc(-n2nc(CCC(=O)N(C)O)cc2-c2ccc(Cl)cc2)cc1
active: Potency [5] 19 µM
inactive: Potency [1] | Potency [2] | Potency [4] | Potency [11] | Potency [12] | Potency [7] | Potency [8] | Potency [9]

CC(C)=C1CC[C@@H](C)CC1=O
inactive: Potency [1] | Potency [3] | Potency [14] | Potency [4] | Potency [5] | Potency [10] | outcome [16] | Potency [11] | Potency [12] | Potency [6] | Potency [7] | Potency [13] | Potency [8] | Potency [9]

CN1[C@@H]2CC[C@@H]1CC(OC(=O)C(CO)c1ccccc1)C2 (stereo partly specified)
inactive: Potency [1] | Potency [2] | Potency [14] | Potency [5] | Potency [12] | Potency [6] | Potency [7] | Potency [13] | Potency [8] | Potency [18] | Potency [9]

C=CC(=O)OCCN(CC)CC
inactive: Potency [1] | Potency [3] | Potency [14] | Potency [4] | Potency [10] | Potency [11] | Potency [12] | Potency [6] | Potency [7] | Potency [13] | Potency [8] | Potency [9]

NCCCCCCNCCCCCCN
inactive: Potency [1] | Potency [3] | Potency [14] | Potency [19] | Potency [15] | Potency [5] | Potency [10] | outcome [16] | Potency [11] | Potency [17] | activity change, positive = activation [20] -13.7% | Potency [12] | Potency [6] | Potency [7] | Potency [13] | Potency [18] | Potency [9]

O=C(c1ccccc1)c1cc(Cl)ccc1O
inactive: Potency [1] | Potency [2] | Potency [14] | Potency [19] | Potency [15] | Potency [5] | outcome [16] | Potency [17] | Potency [12] | Potency [7] | Potency [13]

CCCCCCCCCCCCCCCCCO
inactive: activity change, negative = cytotoxicity [1] 8.93% [at 19 µM] | activation [3] 0.0374% [at 19 µM] | viability change, negative = cytotoxic [14] -0.916% [at 19 µM] | activity, negative = inhibition [19] 44.5% [at 19 µM] | activation [15] 4.3% [at 19 µM] | activity change, negative = cytotoxicity [5] 4.42% [at 15.8 µM] | activation (H2AX phosphorylation) [10] -3.22% [at 31.6 µM] | activation [16] -0.342% [at 15.8 µM] | activity change, negative = cytotoxicity [11] -0.549% [at 31.6 µM] | activity, negative = inhibition [17] -9.79% [at 19 µM] | activity change, negative = cytotoxicity [12] 0.355% [at 15.8 µM] | cytotoxicity [7] -13.6% [at 15.8 µM] | activity change, negative = cytotoxic [13] -3.35% [at 15.8 µM] | cytotoxicity increase [8] -18.9% [at 15.8 µM] | activity change, negative = cytotoxicity [18] -0.33% [at 15.8 µM]

c1cc2c3c(c1)ccc1cccc(c13)C2
inactive: Potency [1] | Potency [2] | Potency [14] | Potency [19] | Potency [15] | Potency [4] | Potency [12] | Potency [13] | Potency [18] | Potency [9]
active: Potency [17] 70.1 µM | Potency [8] 50 µM
